Experimental data reported in PubChem BioAssay (NCI).
This is part of a sample that, as a whole, favours compounds with a hit. Of some 83,000 tested, about 20% had one in any assay.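 48-hour exposure, single concentration, 96-well plates; percent growth endpoint where 0 means no net growth. Active: below 10.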 Calls of active or inactive are those of the source.

Key:
Assay in all cases: NCI-60 one-dose screen, 48 h (100 = growth as untreated, 0 = no growth, -100 = all killed)
Settings in all cases: 10 µM unless noted
NCI-H23 lung = test system: NCI-H23 lung
NCI-H226 lung = test system: NCI-H226 lung
NCI-H322M lung = test system: NCI-H322M lung
HOP-62 NSCLC = test system: HOP-62 NSCLC
NCI-H460 lung = test system: NCI-H460 lung
HOP-92 NSCLC = test system: HOP-92 NSCLC
NCI-H522 lung = test system: NCI-H522 lung
A549/ATCC NSCLC = test system: A549/ATCC NSCLC
786-0 renal = test system: 786-0 renal
COLO 205 colon = test system: COLO 205 colon

Measured: growth

O=C(CSc1nnc(-c2cc(-c3ccccc3)nc3ccccc23)n1-c1ccccc1)Nc1ccc(C(=O)/C=C/c2ccc(Cl)cc2)cc1
inactive: NCI-H23 lung 96.1% | NCI-H226 lung 91.4% | NCI-H322M lung 93.1% | HOP-62 NSCLC 93% | NCI-H460 lung 102% | HOP-92 NSCLC 82.1% | NCI-H522 lung 71.8% | A549/ATCC NSCLC 84.4% | 786-0 renal 96.3% | COLO 205 colon 99.6%

O=C(Nc1ncc(Cc2cc(C(F)(F)F)ccc2Cl)s1)c1cccs1
inactive: NCI-H23 lung 58.2% | NCI-H226 lung 76.5% | NCI-H322M lung 65.5% | HOP-62 NSCLC 42.5% | NCI-H460 lung 32.2% | HOP-92 NSCLC 47.1% | NCI-H522 lung 35.2% | A549/ATCC NSCLC 37.8% | 786-0 renal 79.6% | COLO 205 colon 56.2%

CSC1=Nc2c(c(C)c(-c3ccccc3)n2CCCC(=O)O)C2=NC(=O)C[C@H](C)N12
inactive: NCI-H23 lung 105% | NCI-H226 lung 110% | NCI-H322M lung 102% | HOP-62 NSCLC 89.7% | NCI-H460 lung 102% | HOP-92 NSCLC 94.3% | NCI-H522 lung 93% | A549/ATCC NSCLC 101% | 786-0 renal 102% | COLO 205 colon 119%

CCN(CC)c1ccc(CNc2cc(C)nc3ccccc23)cc1
inactive: NCI-H23 lung 26.9% | NCI-H226 lung 56.2% | NCI-H322M lung 80.3% | HOP-62 NSCLC 77.1% | NCI-H460 lung 58.2% | HOP-92 NSCLC 49.6% | NCI-H522 lung 53.5% | A549/ATCC NSCLC 72.7% | 786-0 renal 79.1%
active: COLO 205 colon 1.94%

Cc1cccc(N2CCC(=O)NC2=S)c1
inactive: NCI-H23 lung 98.5% | NCI-H226 lung 97.3% | NCI-H322M lung 101% | HOP-62 NSCLC 110% | NCI-H460 lung 104% | HOP-92 NSCLC 105% | NCI-H522 lung 97% | A549/ATCC NSCLC 99.1% | 786-0 renal 103% | COLO 205 colon 119%

COc1ccc(-c2cc(-c3ccccc3)nc(N3CCN(CCNc4ccnc5cc(Cl)ccc45)CC3)n2)cc1
active: NCI-H460 lung -68.6% | HOP-92 NSCLC -34.3% | NCI-H522 lung 2.04% | A549/ATCC NSCLC -16% | 786-0 renal -94.6% | COLO 205 colon -69.1%
inactive: NCI-H23 lung 14.8% | NCI-H226 lung 67.5% | NCI-H322M lung 88% | HOP-62 NSCLC 94.8%

C=C(CNCCc1ccc(O)cc1)[C@@H]1CC[C@]2(CO)CC[C@]3(C)[C@H](CC[C@@H]4[C@@]5(C)CCC(=O)C(C)(C)[C@@H]5CC[C@]43C)[C@@H]12
inactive: NCI-H23 lung 65.7% | NCI-H226 lung 93.1% | NCI-H322M lung 63.2% | HOP-62 NSCLC 84.4% | HOP-92 NSCLC 35.1% | NCI-H522 lung 29.2% | A549/ATCC NSCLC 26.7% | 786-0 renal 44.7%
active: NCI-H460 lung -48.8% | COLO 205 colon -55.6%

CC1(C)C(N)=Nc2cc(OCCCN3Cc4ccccc4C3)c(OCC3CC3)cc21
inactive: NCI-H23 lung 93.5% | NCI-H226 lung 82.9% | NCI-H322M lung 82.3% | HOP-62 NSCLC 93.2% | NCI-H460 lung 79.8% | HOP-92 NSCLC 63.7% | NCI-H522 lung 59.6% | A549/ATCC NSCLC 77.2% | 786-0 renal 64%
active: COLO 205 colon -57.2%

O=C(CC(=O)Nc1cccc(C(=O)O)c1)Nc1cccc(C(=O)O)c1
inactive: NCI-H23 lung 107% | NCI-H226 lung 112% | NCI-H322M lung 105% | HOP-62 NSCLC 88.3% | NCI-H460 lung 100% | HOP-92 NSCLC 99.7% | NCI-H522 lung 78% | A549/ATCC NSCLC 85.8% | 786-0 renal 98% | COLO 205 colon 100%

Fc1cccc(-c2ccc3c(c2)C2(CCNCC2)CN3)c1
inactive: NCI-H23 lung 92.1% | NCI-H226 lung 98% | NCI-H322M lung 101% | HOP-62 NSCLC 105% | NCI-H460 lung 106% | HOP-92 NSCLC 91.3% | NCI-H522 lung 90.4% | A549/ATCC NSCLC 99.9% | 786-0 renal 98.5% | COLO 205 colon 107%

CN(C)c1ccc(-c2ccc3c(c2)c(-c2ccccc2)nc(=O)n3C)cn1
inactive: NCI-H23 lung 71% | NCI-H226 lung 77.2% | NCI-H322M lung 60.9% | HOP-62 NSCLC 36.8% | NCI-H460 lung 19.7% | A549/ATCC NSCLC 45.8% | 786-0 renal 26.2% | COLO 205 colon 28.1%
active: HOP-92 NSCLC -45.4% | NCI-H522 lung 7.96%

COc1ccc(/C=C2\CN(C(=O)C(Cl)Cl)C/C(=C\c3ccc(OC)cc3)C2=O)cc1
inactive: NCI-H226 lung 61.3% | HOP-62 NSCLC 40.5% | NCI-H522 lung 14.9%
active: NCI-H23 lung -36.9% | NCI-H322M lung 4.8% | NCI-H460 lung -34.5% | HOP-92 NSCLC -3.88% | A549/ATCC NSCLC 4.79% | 786-0 renal -48.4% | COLO 205 colon -34.2%

O=C(/C=C/c1ccc(Oc2ccc(Br)cc2)cc1)c1ccc(Br)cc1
inactive: NCI-H23 lung 95.3% | NCI-H226 lung 103% | NCI-H322M lung 95.3% | HOP-62 NSCLC 99.9% | NCI-H460 lung 105% | HOP-92 NSCLC 91.6% | NCI-H522 lung 91.1% | A549/ATCC NSCLC 94.4% | 786-0 renal 101% | COLO 205 colon 113%

CS(=O)(=O)Nc1cc(-c2ccc3ncc(C#N)c(Nc4ccc(F)c(Cl)c4)c3c2)cnc1Cl
active: NCI-H23 lung -11.7% | NCI-H226 lung -0.649% | NCI-H322M lung 5.43% | HOP-62 NSCLC 1.41% | NCI-H460 lung 6.16% | HOP-92 NSCLC -1.46% | NCI-H522 lung -18.1% | A549/ATCC NSCLC 5.08% | 786-0 renal 6.73% | COLO 205 colon -53.5%

N#C/C(=C\c1ccc([N+](=O)[O-])cc1)n1nnc2cc(F)c(F)cc21
active: NCI-H226 lung -1.27% | HOP-92 NSCLC 9.03% | 786-0 renal -58.4%
inactive: NCI-H23 lung 34.6% | NCI-H322M lung 72.5% | HOP-62 NSCLC 63.9% | NCI-H460 lung 11.7% | NCI-H522 lung 36.9% | A549/ATCC NSCLC 64.5% | COLO 205 colon 19.9%

NC(=O)c1cnc(Nc2cccc(N)c2)nc1NCCCNC(=O)C1CCC1
inactive: NCI-H23 lung 79.8% | NCI-H226 lung 69.1% | NCI-H322M lung 86.6% | HOP-62 NSCLC 46.6% | NCI-H460 lung 69.8% | HOP-92 NSCLC 123% | NCI-H522 lung 64.5% | A549/ATCC NSCLC 87.7% | 786-0 renal 76.8% | COLO 205 colon 28.2%

C/C(Cc1ccc(Cl)cc1)=C(\c1ccc(OCCCN(C)C)cc1)c1ccc(OC(=O)Cc2ccccc2)cc1
inactive: NCI-H23 lung 101% | NCI-H226 lung 110% | NCI-H322M lung 105% | HOP-62 NSCLC 92.2% | NCI-H460 lung 110% | HOP-92 NSCLC 101% | NCI-H522 lung 70.5% | A549/ATCC NSCLC 105% | 786-0 renal 104% | COLO 205 colon 112%

CC1(C)NCCC[C@]2(C)[C@H]3CC[C@H]4[C@H]5[C@H](C(=O)/C=C/c6cccnc6)CCC[C@]5(CO)CC[C@@]4(C)[C@]3(C)CC[C@@H]12
active: COLO 205 colon -72.9%
inactive: NCI-H23 lung 77.6% | NCI-H226 lung 96.2% | NCI-H322M lung 85.5% | HOP-62 NSCLC 97.3% | NCI-H460 lung 10.9% | HOP-92 NSCLC 48.1% | NCI-H522 lung 88% | A549/ATCC NSCLC 67% | 786-0 renal 83.8%

C=C1C(=O)O[C@H]2[C@H]1CC/C(COC(=O)c1ccc(C(=O)O)s1)=C\CC[C@@]1(C)O[C@@H]21
inactive: NCI-H23 lung 57.4% | NCI-H226 lung 41.9% | NCI-H322M lung 68.2% | HOP-62 NSCLC 75% | NCI-H460 lung 30.6% | A549/ATCC NSCLC 80.3% | 786-0 renal 41.6%
active: HOP-92 NSCLC 1.03% | NCI-H522 lung -79.8% | COLO 205 colon -0.755%

C=C(C)[C@@H]1CCC[C@]2(C(=O)O)CC[C@]3(C)[C@@H](CC[C@@H]4[C@@]5(C)C/C(=C/c6ccncc6)C(=O)C(C)(C)[C@@H]5CC[C@]43C)[C@@H]12
inactive: NCI-H23 lung 20.9% | NCI-H226 lung 36.1% | NCI-H322M lung 26.3% | HOP-62 NSCLC 50.4% | HOP-92 NSCLC 57.2% | NCI-H522 lung 16.6% | A549/ATCC NSCLC 16.3% | 786-0 renal 39.8%
active: NCI-H460 lung 5.65% | COLO 205 colon 6.51%

COc1cc(/C=C/C(=O)/C=C(O)/C=C/c2ccc(OC(=O)C34CC5CC(CC(C5)C3)C4)c(OC)c2)ccc1OC(=O)C12CC3CC(CC(C3)C1)C2
inactive: NCI-H23 lung 103% | NCI-H226 lung 93.6% | NCI-H322M lung 102% | HOP-62 NSCLC 99.1% | NCI-H460 lung 108% | HOP-92 NSCLC 110% | NCI-H522 lung 94.8% | A549/ATCC NSCLC 103% | 786-0 renal 105% | COLO 205 colon 112%

CN1CCN(Cc2ccc(NC(=O)c3cncc(C#Cc4cnc5ccc(Cl)nn45)c3)cc2C(F)(F)F)CC1
active: NCI-H23 lung -29.5% | NCI-H226 lung -58.3% | NCI-H322M lung -14.2% | HOP-62 NSCLC -15.7% | NCI-H460 lung -47.3% | HOP-92 NSCLC -16.3% | NCI-H522 lung -12.8% | A549/ATCC NSCLC 4.24% | 786-0 renal -53% | COLO 205 colon -46.1%

COc1ccc(C(=S)N2CCN(c3ccc(Cl)cc3)CC2)cc1
inactive: NCI-H23 lung 101% | NCI-H226 lung 96% | NCI-H322M lung 89.3% | HOP-62 NSCLC 97.8% | NCI-H460 lung 105% | HOP-92 NSCLC 89.9% | NCI-H522 lung 75.6% | A549/ATCC NSCLC 84% | 786-0 renal 92.5% | COLO 205 colon 103%

Cn1cc(-c2ccc(-c3cn(C)c4ccc(Cl)cc34)[nH]2)c2cc(Cl)ccc21
inactive: NCI-H23 lung 10.9% | NCI-H322M lung 41.4% | 786-0 renal 41%
active: NCI-H226 lung 6.47% | HOP-62 NSCLC 9.58% | NCI-H460 lung -60.2% | HOP-92 NSCLC -36% | NCI-H522 lung -33.8% | A549/ATCC NSCLC -48.3% | COLO 205 colon -91.5%

CS(=O)(=O)c1nnc(-c2ccccc2)s1
inactive: NCI-H23 lung 99.4% | NCI-H226 lung 113% | NCI-H322M lung 111% | HOP-62 NSCLC 85.5% | NCI-H460 lung 111% | HOP-92 NSCLC 103% | NCI-H522 lung 11.6% | A549/ATCC NSCLC 87.1% | 786-0 renal 88.7% | COLO 205 colon 77.3%

CN(C)CCN1C(=O)c2cccc3c(/C=C/CN4C(=O)c5cccc6cccc(c56)C4=O)ccc(c23)C1=O
active: 786-0 renal -84.5%
inactive: NCI-H23 lung 93.8% | NCI-H226 lung 98.7% | NCI-H322M lung 84.3% | HOP-62 NSCLC 88.9% | NCI-H460 lung 93.7% | HOP-92 NSCLC 94.2% | NCI-H522 lung 101% | A549/ATCC NSCLC 85.3% | COLO 205 colon 82.1%
